Data from PubChem BioAssay AID2642 (Johns Hopkins Ion Channel Center, 2010).
In all, about 310,000 compounds went through this assay and about 3,900 (1.3%) were called active.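 Rule for the calls: active = compounds whose thallium flux B-score, printed positive for inhibition, exceeds three library SD while starting fluorescence stays within three; inactive = the rest.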 For the sample, actives were picked, then their nearest neighbours and some compounds at random.

The molecules below were run against Potassium voltage-gated channel subfamily KQT member 1 (Homo sapiens) (UniProt P51787) (assay: KCNQ1 potassium current blockers – cell-based, thallium flux, high-throughput, primary screen (AID 2642;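 note: channel opened by potassium depolarization with thallium stimulus after 20 min compound exposure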)). Settings: CHO-K1 KCNQ1, FluxOR thallium flux fluorescence, at 10 µM; active compounds read high.
Chain of Potassium voltage-gated channel subfamily KQT member 1 (Homo sapiens) (P51787 whole entry, looked up): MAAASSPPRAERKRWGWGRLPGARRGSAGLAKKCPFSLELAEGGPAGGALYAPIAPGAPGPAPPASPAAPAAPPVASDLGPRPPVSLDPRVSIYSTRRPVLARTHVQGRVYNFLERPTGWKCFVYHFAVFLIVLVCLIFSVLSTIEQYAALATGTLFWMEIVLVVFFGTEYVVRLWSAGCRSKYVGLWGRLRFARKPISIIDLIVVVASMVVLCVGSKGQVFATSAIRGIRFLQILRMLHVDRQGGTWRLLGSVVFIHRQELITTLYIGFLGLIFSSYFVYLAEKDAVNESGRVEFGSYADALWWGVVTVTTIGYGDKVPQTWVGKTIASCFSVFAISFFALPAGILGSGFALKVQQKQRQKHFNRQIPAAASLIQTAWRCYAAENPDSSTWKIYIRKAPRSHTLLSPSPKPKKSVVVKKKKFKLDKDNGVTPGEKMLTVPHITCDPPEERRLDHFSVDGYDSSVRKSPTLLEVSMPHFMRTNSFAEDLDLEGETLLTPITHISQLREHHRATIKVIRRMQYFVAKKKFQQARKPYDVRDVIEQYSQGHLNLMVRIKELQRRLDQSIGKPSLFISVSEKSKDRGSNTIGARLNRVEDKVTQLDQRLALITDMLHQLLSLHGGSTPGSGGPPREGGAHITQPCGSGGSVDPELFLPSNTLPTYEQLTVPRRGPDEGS

B-score, inactive:
O=c1c(-c2ccccc2)coc2c(CN3CCOCC3)c(O)ccc12
O=C(Cc1ccsc1)N1CCN(S(=O)(=O)c2cc(C(F)(F)F)cc(C(F)(F)F)c2)CC1
Cc1ccc(NC(=S)NC(NC(=O)Cc2cccc3ccccc23)C(Cl)(Cl)Cl)cc1 (centres undefined)
COc1ccc2[nH]c(=O)c(C3c4cc(OC)c(OC)cc4CCN3C(=O)c3ccco3)cc2c1 (centres undefined)
O=C(COC(=O)c1ccc(S(=O)(=O)N2CCc3ccccc3C2)cc1)NC(=O)NCc1ccco1
Cc1cccc(NC(=O)NC(=S)NC(=O)c2ccccc2)c1
CCC(C)C(NC(=O)C1CCC(=O)N1C(=O)OCc1ccccc1)C(=O)NC(C(=O)N1CCCC1C(N)=O)C(C)CC (centres undefined)
S=C(NCCc1ccccc1)NCC1CCCO1 (centres undefined)
O=C(CSc1nnc(SCc2ccc(F)cc2)s1)Nc1ccc(C(=O)O)cc1
COC1=CCC2([N+](=O)[O-])CN(CC(=O)O)CC1([N+](=O)[O-])C2 (centres undefined)
CCc1ccc(OCC(=O)NCC(c2ccc(Cl)cc2)N2CCCCC2)cc1 (centres undefined)
COc1cccc(NC(=S)NCc2ccco2)c1
COc1ccc(C)cc1NC(=O)Nc1ccccc1SC
O=C(CSc1ccc(-c2cccs2)nn1)Nc1ccccc1F
O=C(O)CN1CCN(C(c2ccccc2)c2ccccc2)CC1
CC(=O)NCCC(=O)Nc1nc(-c2ccc3c(c2)OCCO3)cs1
CSCCC(NS(=O)(=O)/C=C/c1ccccc1)C(=O)N1CCC(C)CC1 (centres undefined)
COc1ccc(-c2nc3ccccc3c(=O)n2CCc2ccc(O)cc2)cc1
CCCCOC(=O)Nc1nnc(CC(=O)NCc2ccccc2)s1
COc1ccccc1C(=O)NCCC(=O)NC(C)CCc1ccccc1 (centres undefined)
O=C(CS(=O)(=O)c1cn(Cc2ccc(Cl)cc2)c2ccccc12)N1CCOCC1
O=C(NCC(c1ccco1)N1CCc2ccccc21)c1cccc(F)c1 (centres undefined)
COc1ccccc1C(=O)NC(CCSC)C(=O)N1CCN(C/C=C/c2ccccc2)CC1 (centres undefined)
CC(=O)N/N=C(\C)c1ccc(Br)cc1Br
COc1ccc(N2CCN(C(=O)/C(C#N)=C/c3ccccc3)CC2)cc1
CC(C)NS(=O)(=O)c1ccc(NC(=O)C2CCCCC2)cc1
O=C(N/N=C/c1cc2c(cc1Br)OCO2)C1COc2ccccc2O1 (centres undefined)
COc1ccccc1CC(=O)NCCc1c[nH]c2ccccc12
Cc1cc(-c2csc(N)n2)c(C)n1Cc1ccccc1
CCC(C)[C@@H](C(=O)N1CCNCC1)n1cc(CCCCN)nn1 (some centres undefined)
CCOC(=O)c1c(NC(=S)NC)sc2c1CCCC2
CCOC(=O)CC1C(=O)NCCN1c1nc2c(C)cccn2c(=O)c1/C=C1\SC(=S)N(C(C)CC)C1=O (centres undefined)
CCOC(=O)C1(CCOc2ccccc2)CCN(Cc2ccc(C#CCCO)cc2)CC1
CCCCN1C(=O)c2ccc(C(=O)Nc3ccc(S(=O)(=O)N(C)C)cc3)cc2C1=O
O=C(O)CCCCCCCCCC[n+]1ccccc1
CCc1ccc(N(CC(=O)Nc2sc3c(c2C(=O)OC)CCCC3)S(C)(=O)=O)cc1
Cc1c(C(=O)NCCCc2ccccc2)cccc1[N+](=O)[O-]
Cc1nnc(SC(C(=O)c2ccccc2)c2ccccc2)[nH]c1=O (centres undefined)
CC(=O)NNC1=Nc2ccccc2N(C)C(C)C1 (centres undefined)

B-score, active:
COc1ccc(/C=C2/SC(=O)N(CCCCCC(=O)Nc3ccccc3C(=O)O)C2=S)cc1 6
CCc1nnc(NC(=O)CSc2nnc(Cc3ccccc3)n2-c2ccc(OC)cc2)s1 11
CCOc1ccc(CN(Cc2ccco2)C(c2cccs2)c2nnnn2C(C)(C)C)cc1 (centres undefined) 7
Brc1ccc(C2CC(c3ccccc3)=Nc3ccccc3N2)cc1 (centres undefined) 10
Cn1nc(C(F)(F)F)cc1-c1ccc(/C=C(\C#N)C(=O)c2cccc(C(F)(F)F)c2)s1 8
COc1cc(NC(=O)c2ccccc2NS(=O)(=O)c2ccc(Cl)s2)cc(OC)c1 8
N=c1c2c(-c3ccccc3)c(-c3ccccc3)n(Cc3ccccc3)c2ncn1CCCO 10
COc1ccc(C)cc1NC(=O)C(Sc1ccccc1)c1ccccc1 (centres undefined) 6
CCOC(=O)C1CCN(c2ncnc3c2oc2ccc(Br)cc23)CC1 9
Cc1nc(Nc2ccc3c(c2)OCCO3)c2nnn(Cc3ccccc3Cl)c2n1 7
